# From PubChem BioAssay (Tox21)
# Results filed as inconclusive are left out. Where a call stands in place of a potency, no number is given. Activity calls are given as the source filed them. Calls follow the shape of the dose curve; as a rule, active = well fitted inhibition curve with a large enough effect in the repeat runs; inconclusive = weak or mixed curves, or effect the other way; inactive = no such curve, though single readings can be large or run the other way.
# Target: Androgen receptor (Homo sapiens) (UniProt P10275)
# Assay: qHTS assay to identify small molecule antagonists of the androgen receptor (AR) signaling pathway using the MDA cell line (AID 743042; also: nearly all actives have a fitted effect of over 55% in size)
# Settings: MDA-kb2 AR-luc, MMTV luciferase, R1881 antagonist, 16 h; series mostly up to 70.3 µM
# Excerpt: U.S. Tox21 Program National Center for Advancing Translational Sciences [NCATS] NIH Chemical Genomics Center [NCGC] U.S. Environmental Protection Agency [EPA] National Institutes of Environmental Health Sciences [NIEHS] National Toxicology Program [NTP] U.S. Food and Drug Administration [FDA] Tox21 Assay Overview: Androgen receptor (AR), a nuclear hormone receptor, plays a critical role in AR-dependent prostate cancer and other androgen related diseases. Endocrine disrupting chemicals (EDCs) and their interactions with steroid hormone receptors like AR may cause disruption of normal endocrine function as well as interfere with metabolic homeostasis, reproduction, developmental and behavioral functions. To identify the compounds that inhibit AR signaling, MDA-kb2 AR-luc cell line (from ATCC, deposited by Wilson et al.) was used to screen the Tox21 10K compound library. MDA-kb2 AR-luc cell line is human breast carcinoma cell line that was stably transfected with a luciferase reporter gene under control of the MMTV promoter containing response elements for both androgen receptor (AR) and glucocorticoid receptor (GR).
# Tox21 Assay Protocol Summary: MDA-kb2 cells were dispensed at 3,000 cells/4 uL/well of culture medium into white wall/solid-bottom 1536-well plates using a Multidrop Combi (ThermoFisher Scientific, Waltham, MA) dispenser. After the assay plates were incubated at a 37C and 0% CO2 for 5 hr, 23 nL of compounds dissolved in DMSO, positive controls or DMSO only was transferred to the assay plate by a Pintool station (Kalypsys, San Diego, CA), followed by addition of 1 uL of agonist (R1881) in culture medium using a Bioraptr Flying Reagent Dispenser (FRD) workstation (Beckman Coulter, Indianapolis, IN, USA). The plates were incubated at a 37C and 0% CO2 for 16 h. After 15.5 h incubation, 1uL of CellTiter-Fluor reagent (Promega, Madison, WI) was added using a Bioraptr FRD to each plate for measuring cytotoxicity. The fluorescence intensity was quantified on a ViewLux plate reader (PerkinElmer, Shelton, CT) following 30 min incubation at 37C and 0% CO2. For measuring luciferase reporter gene activity, 4 uL of ONE-Glo reagent (Promega) was added to each plate using a Bioraptr FRD and luminescence was quantified on a ViewLux (PerkinElmer) plate reader after 30 min incubation at room temperature.
# Potency is read from the fitted curve at half-maximal effect.
# Androgen receptor (Homo sapiens), sequence (P10275 whole entry, looked up): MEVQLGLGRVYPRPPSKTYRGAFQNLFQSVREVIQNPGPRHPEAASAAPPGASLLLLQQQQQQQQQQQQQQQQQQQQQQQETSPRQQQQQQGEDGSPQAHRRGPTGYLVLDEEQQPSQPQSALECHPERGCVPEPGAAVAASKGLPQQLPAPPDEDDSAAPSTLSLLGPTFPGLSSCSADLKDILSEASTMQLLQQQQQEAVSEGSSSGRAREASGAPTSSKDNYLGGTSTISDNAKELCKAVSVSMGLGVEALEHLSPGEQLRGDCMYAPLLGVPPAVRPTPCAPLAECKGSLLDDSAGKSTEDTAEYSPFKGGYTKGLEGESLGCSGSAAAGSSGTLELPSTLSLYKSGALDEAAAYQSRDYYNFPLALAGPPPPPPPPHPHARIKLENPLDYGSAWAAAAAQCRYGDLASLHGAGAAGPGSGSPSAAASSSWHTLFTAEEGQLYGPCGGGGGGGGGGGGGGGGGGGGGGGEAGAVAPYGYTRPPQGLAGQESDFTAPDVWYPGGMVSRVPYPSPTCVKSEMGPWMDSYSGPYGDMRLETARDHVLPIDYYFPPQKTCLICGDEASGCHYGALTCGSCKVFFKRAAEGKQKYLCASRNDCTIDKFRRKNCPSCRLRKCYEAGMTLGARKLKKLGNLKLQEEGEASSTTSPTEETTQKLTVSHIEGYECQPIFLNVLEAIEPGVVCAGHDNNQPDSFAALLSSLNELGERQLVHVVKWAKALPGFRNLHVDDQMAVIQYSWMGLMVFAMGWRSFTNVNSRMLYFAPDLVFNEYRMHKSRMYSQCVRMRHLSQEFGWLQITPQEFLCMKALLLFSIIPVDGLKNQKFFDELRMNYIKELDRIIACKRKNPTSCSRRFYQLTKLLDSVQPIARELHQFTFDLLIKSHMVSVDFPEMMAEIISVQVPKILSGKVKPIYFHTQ
row,Compound,Potency
1,CO[C@@H]1[C@H](OC(=O)NC(=O)CCl)CC[C@]2(CO2)[C@H]1[C@@]1(C)O[C@@H]1CC=C(C)C,inactive
2,C=CCOC(C)=O,inactive
3,C[C@@H]1CC[C@H]2[C@@H](C)C(=O)O[C@@H]3O[C@@]4(C)CC[C@@H]1[C@]32OO4,1.33 µM (active)
4,CCOP(=S)(OCC)Oc1cc(Cl)c(Br)cc1Cl,inactive
5,O=C(Nc1ccccc1)Nc1ccnc(Cl)c1,30.6 µM (active)
6,CS/C(C)=N/OC(=O)N(C)SN(C)C(=O)O/N=C(\C)SC,inactive
7,COP(=S)(OC)Oc1ccc([N+](=O)[O-])cc1Cl,inactive
8,O=[N+]([O-])C(Br)(CO)CO,inactive
9,Cc1cc(=O)[nH]o1,inactive
10,CCCCC(CC)COP(=O)(Oc1ccccc1)Oc1ccccc1 (stereo not given),inactive
11,O=C1C(Cl)C(CCl)CN1c1cccc(C(F)(F)F)c1 (stereo not given),inactive
12,CO/N=C(/C(=O)OC)c1ccccc1COc1ccccc1C,27.3 µM (active)
13,CC(=O)NC1CCSC1=O (stereo not given),inactive
14,COP(=S)(OC)Oc1cc(Cl)c(I)cc1Cl,inactive
15,COP(=O)(OC)O/C(=C/Cl)c1cc(Cl)c(Cl)cc1Cl,72.4 µM (active)
16,Cc1ccc2ccccc2c1,inactive
17,O=NN1CCCCCC1,inactive
18,Brc1ccccc1,inactive
19,OC(c1ccc(Cl)cc1)(c1ccc(Cl)cc1)c1cccnc1,61.1 µM (active)
20,c1ccc(C2CC2)c(OCC2=NCCN2)c1,inactive

row,Compound,Potency
1,C[N+](C)(C)CCCl,inactive
2,CC(C)=CCOc1c2occc2cc2ccc(=O)oc12,inactive
3,C=CC(=O)NCNC(=O)C=C,inactive
4,COC1=CC(=O)O[C@@H](CCc2ccccc2)C1,inactive
5,CC1CC(CC2CCC(N)C(C)C2)CCC1N (stereo not given),inactive
6,COc1ccc(-c2ccccc2)cc1NNC(=O)OC(C)C,71.5 µM (active)
7,II,inactive
8,O=C(C(Cl)(Cl)Cl)C(Cl)(Cl)Cl,inactive
9,Nc1ccc([N+](=O)[O-])cc1[N+](=O)[O-],inactive
10,NCCCNCCCN,inactive
11,C/C(=C\c1ccccc1)[N+](=O)[O-],27.3 µM (active)
12,O=C(CCl)c1ccc(Cl)cc1Cl,inactive
13,COP(=S)(Oc1cc(Cl)c(Br)cc1Cl)c1ccccc1 (stereo not given),inactive
14,N#CCC#N,inactive
15,CCCCCC[N+](=O)[O-],inactive
16,S=C=NCc1ccccc1,inactive
17,BrCC(Br)C1CCC(Br)C(Br)C1 (stereo not given),inactive
18,IC(I)=C(I)I,19.3 µM (active)
19,Cc1ccc(-c2c(Cl)nc(C#N)n2S(=O)(=O)N(C)C)cc1,54.4 µM (active)
20,CCOC(=O)COc1cc(-c2nn(C)c(OC(F)F)c2Cl)c(F)cc1Cl,inactive
